# Test results reported in PMC11062922 (Nature Chemical Biology, 2023).
# Like-named read-outs stand apart in the source and are kept apart here.
# What was measured:
# Design in all cases: species or system human, MV4-11 + K-562 + COLO205 + SK-N-BE2 + OVCAR-8
# CAMK2B = settings: read-out: apparent Kd, n = 1
# CDC42BPG = settings: read-out: apparent Kd, compound concentrations: 100 nM and 1000 nM (sheet 'Samples'), n = 1
# TGFBR2 = settings: read-out: apparent Kd; compound concentrations: 100 nM and 1000 nM (sheet 'Samples'), CATDS: 0.26695766684010303; n = 1
# CDC7 = settings: read-out: apparent Kd; compound concentrations:100 nM and 1000 nM (sheet 'Samples'); n = 1
# FN3K = settings: read-out: apparent Kd, n = 1
# GAK = settings: read-out: apparent Kd; compound concentrations:100 nM and 1000 nM (sheet 'Samples'); n = 1
# ICK = settings: read-out: apparent Kd, n = 1
# MAPK10 = settings: read-out: apparent Kd; compound concentrations:100 nM and 1000 nM (sheet 'Samples'); n = 1
# RIPK2 = settings: read-out: apparent Kd; compound concentrations:100 nM and 1000 nM (sheet 'Samples'); n = 1
# CAMK2D = settings: read-out: apparent Kd; compound concentrations: 100 nM and 1000 nM (sheet 'Samples'), CATDS: 0.25731079955705399; n = 1
# CDK10 = settings: read-out: apparent Kd, n = 1
# MAPK1 = settings: read-out: apparent Kd; compound concentrations: 100 nM and 1000 nM (sheet 'Samples'), CATDS: 0.154787589884953; n = 1
# PBK = settings: read-out: apparent Kd; compound concentrations:100 nM and 1000 nM (sheet 'Samples'); n = 1
# PKN1 = settings: read-out: apparent Kd; compound concentrations:100 nM and 1000 nM (sheet 'Samples'); n = 1
# MAPK11 = settings: read-out: apparent Kd; compound concentrations: 100 nM and 1000 nM (sheet 'Samples'), CATDS: 0.36528894613698598; n = 1
# MAPKAPK2 = settings: read-out: apparent Kd; compound concentrations: 100 nM and 1000 nM (sheet 'Samples'), CATDS: 0.21813918573992899; n = 1
# TNK2 = settings: read-out: apparent Kd, n = 1
# CDC42BPB = settings: read-out: apparent Kd; compound concentrations: 100 nM and 1000 nM (sheet 'Samples'), CATDS: 0.117626319285852; n = 1
# CIT = settings: read-out: apparent Kd; compound concentrations: 100 nM and 1000 nM (sheet 'Samples'), CATDS: 0.106368492262706; n = 1
# CLK1 = settings: read-out: apparent Kd; compound concentrations: 100 nM and 1000 nM (sheet 'Samples'), CATDS: 0.214527954353402; n = 1
# CLK4 = settings: read-out: apparent Kd; compound concentrations: 100 nM and 1000 nM (sheet 'Samples'), CATDS: 0.24205596503661; n = 1
# MARK3 = settings: read-out: apparent Kd; compound concentrations: 100 nM and 1000 nM (sheet 'Samples'), CATDS: 9.9321002689151103E-2; n = 1
# MELK = settings: read-out: apparent Kd; compound concentrations: 100 nM and 1000 nM (sheet 'Samples'), CATDS: 9.4221597644958896E-2; n = 1
# PHKG2 = settings: read-out: apparent Kd; compound concentrations: 100 nM and 1000 nM (sheet 'Samples'), CATDS: 0.61617859145014098; n = 1
# CAMK4 = settings: read-out: apparent Kd; compound concentrations:100 nM and 1000 nM (sheet 'Samples'); n = 1
# CDK6 = settings: read-out: apparent Kd; compound concentrations:100 nM and 1000 nM (sheet 'Samples'); n = 1
# HSP90B1 = settings: read-out: apparent Kd; compound concentrations:100 nM and 1000 nM (sheet 'Samples'); n = 1
# MAPK9 = settings: read-out: apparent Kd; compound concentrations:100 nM and 1000 nM (sheet 'Samples'); n = 1
# CDC42 = settings: read-out: apparent Kd; compound concentrations:100 nM and 1000 nM (sheet 'Samples'); n = 1
# CDK7 = settings: read-out: apparent Kd; compound concentrations:100 nM and 1000 nM (sheet 'Samples'); n = 1
# ERCC2 = settings: read-out: apparent Kd; compound concentrations:100 nM and 1000 nM (sheet 'Samples'); n = 1
# FER = settings: read-out: apparent Kd; compound concentrations:100 nM and 1000 nM (sheet 'Samples'); n = 1
# [1] = compound concentrations:100 nM and 1000 nM (sheet 'Samples')
smiles,measurement,setting,value
CC(=O)c1cccc(NC(=O)NC2CCN(c3ccnc(Nc4ccc(F)cc4)n3)C2)c1 (stereo not drawn) [GSK1379710A],potency estimated from few doses,"CAMK2B; compound concentrations: 100 nM and 1000 nM (sheet 'Samples'), CATDS: 0.45537516387232402",658 nM
same,potency estimated from few doses,CDC42BPG; CATDS: 0.32700083085172899,1220 nM
same,potency estimated from few doses,TGFBR2,2000 nM
COc1cc2ncnc(Nc3cccc(Br)c3)c2cc1OC.Cl [GI230329A],potency estimated from few doses,CAMK2B; [1],405 nM
same,potency estimated from few doses,CDC7,2060 nM
same,potency estimated from few doses,FN3K; [1],2150 nM
same,potency estimated from few doses,GAK,319 nM
same,potency estimated from few doses,ICK; [1],1370 nM
same,potency estimated from few doses,MAPK10,956 nM
same,potency estimated from few doses,RIPK2,1140 nM
Cn1cc(C2=C(N3CCOCC3)C(=O)NC2=O)c2ccccc21 [RO3303031-000],potency estimated from few doses,"CAMK2B; compound concentrations: 100 nM and 1000 nM (sheet 'Samples'), CATDS: 0.26217327719794398",327 nM
same,potency estimated from few doses,CAMK2D,336 nM
same,potency estimated from few doses,"CDK10; compound concentrations: 100 nM and 1000 nM (sheet 'Samples'), CATDS: 0.15001944527595701",957 nM
same,potency estimated from few doses,"FN3K; compound concentrations: 100 nM and 1000 nM (sheet 'Samples'), CATDS: 0.12433120780871",1620 nM
same,potency estimated from few doses,"ICK; compound concentrations: 100 nM and 1000 nM (sheet 'Samples'), CATDS: 0.14025095323079101",1140 nM
same,potency estimated from few doses,MAPK1,887 nM
C[C@@H]1CCN(C(=O)CO)C[C@@H]1N(C)c1ncnc2[nH]ccc12 [PFE-PKIS_34],potency estimated from few doses,CAMK2B; [1],563 nM
same,potency estimated from few doses,PBK,1930 nM
same,potency estimated from few doses,PKN1,1140 nM
Nc1c(C(=O)c2cccc(CCS(N)(=O)=O)c2)cnn1-c1ccc(F)cc1 [RO1162009-000],potency estimated from few doses,CDC42BPG; CATDS: 0.22426146716058901,1250 nM
same,potency estimated from few doses,MAPK11,500 nM
same,potency estimated from few doses,MAPKAPK2,1340 nM
same,potency estimated from few doses,"TNK2; compound concentrations: 100 nM and 1000 nM (sheet 'Samples'), CATDS: 0.23701561839687901",1100 nM
FC1=CC(C3=NC2=CC(OC)=C(OC)C=C2C(N[C@H]4[C@H]([C@](C)(O)C)CNC4)=N3)=C(O)C=C1.Cl.Cl [CCT241533],potency estimated from few doses,CDC42BPB,1010 nM
same,potency estimated from few doses,CIT,1490 nM
same,potency estimated from few doses,CLK1,163 nM
same,potency estimated from few doses,CLK4,121 nM
same,potency estimated from few doses,MARK3,2010 nM
same,potency estimated from few doses,MELK,2590 nM
same,potency estimated from few doses,PHKG2,20.8 nM
FC(F)(F)c1cc(Nc2nccc(-c3c(-c4ccc(Cl)cc4)nn4ncccc34)n2)ccc1Cl [GW829351X],potency estimated from few doses,CAMK4,2170 nM
same,potency estimated from few doses,CDK10; [1],1110 nM
same,potency estimated from few doses,CDK6,1600 nM
same,potency estimated from few doses,HSP90B1,114 nM
same,potency estimated from few doses,MAPK9,1950 nM
Cc1ccc2c(-c3ccnc(Nc4ccc(C(F)(F)F)cc4)n3)cnn2n1 [GW819776X],potency estimated from few doses,CDC42,1650 nM
same,potency estimated from few doses,CDK7,1750 nM
same,potency estimated from few doses,ERCC2,898 nM
same,potency estimated from few doses,FER,1180 nM
same,potency estimated from few doses,GAK,1400 nM
same,potency estimated from few doses,HSP90B1,99.9 nM
same,potency estimated from few doses,TNK2; [1],1050 nM
